# Source: PubChem
# sdo1 growth: growth rescue of sdo1-depleted yeast, primary screen, S. cerevisiae, bone marrow failure model; S. cerevisiae sdo1-depleted JHY4D growth rescue, OD600 30 h; active compounds read high; pdr5 snq2 efflux-pump mutant strain; z-score at 10 µM; 0.21% of 140,000 active; AID 817, 2007;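 active = z-score above 3 at both the 24 hr and the 30 hr optical density reads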;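 also: z-score against mean and SD of all compound wells on the same plate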
# Mac1 fbg inh: inhibitors of CD11b/CD18 adhesion to fibrinogen, primary screen, K562 cells, luminescence; ATPlite luminescence; Mn2+ added to activate the integrin; inhibition, % at 10 µM; 0.54% of 93,000 active; AID 1497, 2009;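 active = primary inhibition of 50% or more at 10 µM, then 40% or more on retest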
# MRP-1 activ: H69AR viability gain despite doxorubicin, primary screen, MRP-1 activator project, H69AR cells, CellTiter-Glo | viability rescue | viability increase, % at 10 µM | 0.61% of 140,000 active | AID 799, 2007;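 active = viability gain under doxorubicin at or above a set limit, the compound median plus 3 SD, cut at about 4.7% in these data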;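 also: MRP-1 overexpressing cells given doxorubicin 25 µM after compound pretreatment; 18-22 h compound pretreatment then 72 h with doxorubicin before readout; 0% = doxorubicin-only wells and 100% = vehicle-treated cells without doxorubicin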
# Mac1 fbg enh: enhancers of CD11b/CD18 adhesion to fibrinogen, primary screen, K562 cells, luminescence. ATPlite luminescence. activation, % at 10 µM. 0.07% of 93,000 active;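 active = 10 µM primary screen giving 50% or more activity, confirmed by 40% or more on retest at that dose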
# Phagocyt inh: inhibitors of macrophage phagocytosis, primary screen, imaging, J774A.1 cells, IgG beads; AID 1029, 2008; inhibition, % at 5 µM; 0.07% of 110,000 active; J774A.1 macrophage IgG-bead phagocytosis;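 active = inhibition above the mean of the plate negative controls plus 5 SD, cut at about 13% in these data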;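 also: phagocytic index as fraction of beads internalized from green versus red external bead signal; plate controls were DMSO negative control for no effect and cytochalasin-D positive control for full effect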
# MRP reversal: reversal of MRP1-mediated doxorubicin resistance, primary screen, H69AR cells, doxorubicin co-treatment; H69AR cells + 2 uM doxorubicin, CellTiter-Glo, 72 h; differential viability (reversal), % at 10 µM; 0.04% of 85,000 active; AID 602, 2007;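 active = viability drop by adding the cancer drug above about 55%, with treated viability meeting a 40% cutoff, limit read from the data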;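 also: viability without doxorubicin minus viability with 2 µM doxorubicin for each compound; larger differential means the compound sensitizes cells more to doxorubicin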
# sdo1 rescue conf: SDO1-depleted yeast growth rescue, concentration-response, diseases of bone marrow failure, JHY4D, OD600 | shares compounds with sdo1 growth | S. cerevisiae JHY4D (SDO1-depleted) growth rescue, 30 h; active compounds read high; efflux-deficient strain, SNQ2 and PDR5 mutated | OD recovery (concentration not given with the values) | 44% of 440 active | AID 949, 2007;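 active = yeast growth recovered at 30 hours, either rising with dose fitted slope above 0.001 or with average optical density gain above 0.07, some results past the limit were not filed as active; inactive = growth falling with dose or no effect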;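 also: gain in OD600 from 0 h to 30 h averaged across all seven doses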
# Active calls of the source: *; · = no result shown. Sampled rows, rich in hits. Any-hit rate of the full collection: about 1.3%.
SMILES,sdo1 growth,Mac1 fbg inh,MRP-1 activ,Mac1 fbg enh,Phagocyt inh,MRP reversal,sdo1 rescue conf
CCOC(=O)C1=C(C)N=c2s/c(=C\c3ccc(OC(C)=O)c(OCC)c3)c(=O)n2C1/C=C/c1ccccc1 (configuration not stated),0.06,5,-2,7,4,·,·
Cc1cccc(-c2noc(CCC(=O)NCc3ccccc3)n2)c1,-0.76,-2,-1,1,1,-1,·
C=CCc1c(C)nc(-c2ccccc2)nc1Nc1ccc(O)cc1,-1.5,·,-4,·,-11,·,·
CCc1ccccc1NC(=O)CC(O)(C(=O)OC)C(F)(F)F (configuration not stated),3.1*,-14,-1,-6,0,18,0.066
Cc1nnc(NC(=O)CSc2ncnc3c2cnn3-c2ccccc2C)s1,1.5,·,-1,·,·,·,0.042
Cc1ccccc1NC(NC(=O)OCCn1c([N+](=O)[O-])cnc1C)C(Cl)(Cl)Cl (configuration not stated),8.3*,10,1,-1,5,·,0.1*
O=C(OCC(CO)OC(CO)n1ccc(=O)[nH]c1=O)c1ccccc1 (configuration not stated),7.7*,1,0,3,-1,8,0.06
COc1ccc(CNC(=O)c2cc(-c3ccc(OC)c(OC)c3)on2)cc1,8.7*,·,1,·,-1,-1,0.047
O=C(NCCN=C1NS(=O)(=O)c2ccccc21)c1ccco1,3.8*,-3,-3,-5,0,·,0.085*
Cc1[nH]c(=O)[nH]c(=O)c1NS(=O)(=O)c1ccccc1,0.22,·,0,·,-9,·,·
CC(=O)Nc1ccc(-c2cn3cc(C)ccc3n2)cc1,0.3,·,0,·,-2,·,·
CC1=C(C)CC(C(=O)NCc2ccc3c(c2)OCO3)C(C(=O)O)C1 (configuration not stated),2.3,26,-1,-1,0,-28,0.075*
COc1ccc(NC(=O)c2cc(-c3ccc(OC)c(OC)c3)on2)cc1OC,1.8,-12,-2,29,0,9,0.068
COC(=O)c1cccc(NC(=O)c2ccc3c(c2)C(=O)N(CC2CCCO2)C3=O)c1 (configuration not stated),0.98,6,-1,-2,·,4,0.034
O=C(Nc1ccccc1)c1ccc(NCC2CCCO2)c([N+](=O)[O-])c1 (configuration not stated),11*,5,-1,5,7,·,0.086*
Nc1c(-c2ccccc2)cnn1C1CCS(=O)(=O)C1 (configuration not stated),0.24,-15,-1,1,-1,7,·
CC(=O)c1sc(Nc2nc(C)cc(C)n2)nc1C,-0.08,8,-2,0,0,-26,·
COCCCNC(=S)N1CCN(S(C)(=O)=O)CC1,0.63,·,-1,·,2,·,·
